The panel holds about 79,000 compounds, 15% with a hit somewhere; the sample as a whole holds those more often. Unmarked numbers belong to inactive results. Activity calls are given as the source filed them. Rule as the data show it: active = growth inhibition above about 70%; inactive = the rest.

The nature of experiment [1]: NCI Yeast Anticancer Drug Screen. Data for the rad50 strain (AID 155).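 Also: 0% = growth of vehicle-only cultures of the same strain.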 The conditions noted are these: S. cerevisiae rad50 strain growth inhibition, active compounds read high. The gist of the method: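 Vehicle-treated cultures provide the reference for the growth inhibition reported for compound-exposed, repair-deficient yeast.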
Experiment [2] in a line: NCI Yeast Anticancer Drug Screen. Data for the mec2-1 strain (AID 157). To be noted: S. cerevisiae mec2-1 strain, active compounds read high. The gist of the method:
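Growth inhibition is read against vehicle-treated controls after compound exposure of the mec2-1 yeast strain, which is defective in DNA damage repair or cell cycle control.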

Experiment [3] can be described thus: NCI Yeast Anticancer Drug Screen. Data for the sgs1 mgt1 strain (AID 161).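 Also: 0% = growth of cultures given vehicle only.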 The conditions noted are these: S. cerevisiae sgs1 mgt1 strain, active compounds read high. The procedure, abridged: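 Compounds are added to genetically altered yeast, and growth is compared with cultures given vehicle alone to give percent inhibition.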
Experiment [4] is described as follows: NCI Yeast Anticancer Drug Screen. Data for the cln2 rad14 strain (AID 165).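 Also: 0% = growth equal to vehicle treated cultures.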 The conditions noted are these: S. cerevisiae cln2 rad14 strain, active compounds read high. The procedure, abridged:
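Growth inhibition, relative to vehicle-treated controls, is the read-out. The test organism is a yeast strain with defined genetic alterations, cln2 rad14.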

Experiment [5] in a line: NCI Yeast Anticancer Drug Screen. Data for the bub3 strain (AID 167). To be noted: S. cerevisiae bub3 mutant strain, active compounds read high. The gist of the method: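 Mutant yeast screening strain plus compound; vehicle-treated cultures serve as the 0% inhibition reference.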
Experiment [6] is described as follows: NCI Yeast Anticancer Drug Screen. Data for the mlh1 rad18 strain (AID 175). To be noted: S. cerevisiae mlh1 rad18 strain growth inhibition, active compounds read high. The procedure, abridged: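 Cells of a genetically altered yeast strain, deficient in DNA damage repair, were treated with compound. Their growth was then compared with that of vehicle-treated cultures to give inhibition.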

Setting [7] is: at 5.0 µM (retest, dose inferred, filed as 0.5).
Setting [8] is: at 50.0 µM (retest, dose inferred, filed as 5.0).

Turning to `Cc1cc(C)c(O)c(C)c1.[Hg]`, the growth inhibition in experiment [1] (setting [7]) is 99% (active); in experiment [1] (setting [8]) it was 98% (active); in experiment [1] (at 50.0 µM), 99.5% (active); in experiment [2] (setting [7]), 99% (active); in experiment [2] (setting [8]), 99% (active); in experiment [2] (at 50.0 µM), 99.5% (active). Moreover, the growth inhibition in experiment [3] (setting [7]) was 99% (active); in experiment [3] (setting [8]) it was 99% (active); in experiment [3] (at 50.0 µM), 99.5% (active); in experiment [4] (setting [7]) it was 99% (active); in experiment [4] (setting [8]), 99% (active); in experiment [4] (at 50.0 µM) it was 99.4% (active). Also, the growth inhibition was 98% (active) in experiment [5] (setting [7]); 99% (active) in experiment [5] (setting [8]); 99.3% (active) in experiment [5] (at 50.0 µM); 98% (active) in experiment [6] (setting [7]); 98% (active) in experiment [6] (setting [8]); 99.5% (active) in experiment [6] (at 50.0 µM).

Turning to `ClC1=C(Cl)C2(Cl)C(C3CO3)CC1(Cl)C2(Cl)Cl` (configuration not stated), the growth inhibition in experiment [1] (setting [7]) was 0%; in experiment [1] (setting [8]), 10%; in experiment [1] (at 50.0 µM), 76.1% (active); in experiment [2] (setting [7]) it was -1%; in experiment [2] (setting [8]) it was 11%; in experiment [2] (at 50.0 µM), 69.3%. For the same compound, the growth inhibition in experiment [3] (setting [7]) was -2%; in experiment [3] (setting [8]), 12%; in experiment [3] (at 50.0 µM) it was 90.8% (active); in experiment [4] (setting [7]), -12%; in experiment [4] (setting [8]), -13%; in experiment [4] (at 50.0 µM), 34.4%. Further, the growth inhibition in experiment [5] (setting [7]) is 4%; in experiment [5] (setting [8]), 28%; in experiment [5] (at 50.0 µM), 89.7% (active); in experiment [6] (setting [7]), 0%; in experiment [6] (setting [8]) it was 18%; in experiment [6] (at 50.0 µM) it was 55.9%.

In the case of `C[C@@H]1CCC2[C@@H](C)[C@H](O[C@H]3O[C@@H]4O[C@@]5(C)CCC6[C@H](C)CCC([C@H]3C)[C@]64OO5)O[C@@H]3O[C@@]4(C)CCC1[C@@]23OO4` (some centres not stated), the growth inhibition was 92% (active) in experiment [1] (setting [7]); 93% (active) in experiment [1] (setting [8]); 90.2% (active) in experiment [1] (at 50.0 µM); 95% (active) in experiment [2] (setting [7]); 94% (active) in experiment [2] (setting [8]); 91.6% (active) in experiment [2] (at 50.0 µM). In addition, the growth inhibition in experiment [3] (setting [7]) is 94% (active); in experiment [3] (setting [8]) it was 95% (active); in experiment [3] (at 50.0 µM) it was 92% (active); in experiment [4] (setting [7]), 79% (active); in experiment [4] (setting [8]) it was 93% (active); in experiment [4] (at 50.0 µM), 89.7% (active). The growth inhibition in experiment [5] (setting [7]) was 92% (active); in experiment [5] (setting [8]), 94% (active); in experiment [5] (at 50.0 µM), 91.2% (active); in experiment [6] (setting [7]), 93% (active); in experiment [6] (setting [8]), 93% (active); in experiment [6] (at 50.0 µM), 90.8% (active).

Take `[Ni+2].[SH2+]C([SH2+])=Nc1ccccc1.[SH2+]C([SH2+])=Nc1ccccc1.c1ccc(C[P+](c2ccccc2)(c2ccccc2)c2ccccc2)cc1`: the growth inhibition was 14% in experiment [1] (setting [7]); 91% (active) in experiment [1] (setting [8]); 97.9% (active) in experiment [1] (at 50.0 µM); 26% in experiment [2] (setting [7]); 88% (active) in experiment [2] (setting [8]); 98% (active) in experiment [2] (at 50.0 µM). The growth inhibition in experiment [3] (setting [7]) was 21%; in experiment [3] (setting [8]), 91% (active); in experiment [3] (at 50.0 µM), 97.8% (active); in experiment [4] (setting [7]) it was -6%; in experiment [4] (setting [8]), 87% (active); in experiment [4] (at 50.0 µM), 90.8% (active). In addition, the growth inhibition was 8% in experiment [5] (setting [7]); 85% (active) in experiment [5] (setting [8]); 95.3% (active) in experiment [5] (at 50.0 µM); 40% in experiment [6] (setting [7]); 98% (active) in experiment [6] (setting [8]); 98.5% (active) in experiment [6] (at 50.0 µM).

As for `ClCCN(CCCl)c1ccc(C2N(Cc3ccc(Cl)cc3)CCCN2Cc2ccc(Cl)cc2)cc1`, the growth inhibition in experiment [1] (setting [7]) was 11%; in experiment [1] (setting [8]), 56%; in experiment [1] (at 50.0 µM), 98.5% (active); in experiment [2] (setting [7]), 10%; in experiment [2] (setting [8]) it was 39%; in experiment [2] (at 50.0 µM), 98.5% (active). The growth inhibition was 16% in experiment [3] (setting [7]); 68% in experiment [3] (setting [8]); 98.8% (active) in experiment [3] (at 50.0 µM); 4% in experiment [4] (setting [7]); 24% in experiment [4] (setting [8]); 94.9% (active) in experiment [4] (at 50.0 µM). The growth inhibition in experiment [5] (setting [7]) was 7%; in experiment [5] (setting [8]) it was 35%; in experiment [5] (at 50.0 µM), 98.8% (active); in experiment [6] (setting [7]), 33%; in experiment [6] (setting [8]) it was 94% (active); in experiment [6] (at 50.0 µM), 98.4% (active).

As to `CS/C([S-])=N/N=C/c1ccccn1.[Cl][Pt+]`, the growth inhibition is 1% in experiment [1] (setting [7]); 58% in experiment [1] (setting [8]); 82.2% (active) in experiment [1] (at 50.0 µM); 3% in experiment [2] (setting [7]); 80% (active) in experiment [2] (setting [8]); 38% in experiment [2] (at 50.0 µM). The growth inhibition in experiment [3] (setting [7]) was 20%; in experiment [3] (setting [8]) it was 96% (active); in experiment [3] (at 50.0 µM), 89.6% (active); in experiment [4] (setting [7]), -3%; in experiment [4] (setting [8]), 29%; in experiment [4] (at 50.0 µM), 9.15%. For the same compound, the growth inhibition in experiment [5] (setting [7]) was -4%; in experiment [5] (setting [8]), 77% (active); in experiment [5] (at 50.0 µM), 19.6%; in experiment [6] (setting [7]), 33%; in experiment [6] (setting [8]), 93% (active); in experiment [6] (at 50.0 µM), 64.2%.

Regarding `CC(C)(C)C[CH2][Hg][Cl]`, the growth inhibition in experiment [1] (setting [7]) was 99% (active); in experiment [1] (setting [8]), 99% (active); in experiment [1] (at 50.0 µM), 99.2% (active); in experiment [2] (setting [7]) it was 100% (active); in experiment [2] (setting [8]), 99% (active); in experiment [2] (at 50.0 µM) it was 99.7% (active). For the same compound, the growth inhibition in experiment [3] (setting [7]) is 100% (active); in experiment [3] (setting [8]), 100% (active); in experiment [3] (at 50.0 µM), 99.5% (active); in experiment [4] (setting [7]) it was 99% (active); in experiment [4] (setting [8]) it was 100% (active); in experiment [4] (at 50.0 µM) it was 99.5% (active). Also, the growth inhibition was 99% (active) in experiment [5] (setting [7]); 99% (active) in experiment [5] (setting [8]); 99.6% (active) in experiment [5] (at 50.0 µM); 100% (active) in experiment [6] (setting [7]); 100% (active) in experiment [6] (setting [8]); 99.5% (active) in experiment [6] (at 50.0 µM).

Regarding `CSc1ccc(NC(=O)C2c3[nH]c4ccccc4c3C3CCC(C(C)(C)C)CC3C2C(=O)O)cc1` (configuration not stated), the growth inhibition was 0% in experiment [1] (setting [7]); -4% in experiment [1] (setting [8]); 16.8% in experiment [1] (at 50.0 µM); -16% in experiment [2] (setting [7]); 10% in experiment [2] (setting [8]); 1.95% in experiment [2] (at 50.0 µM). The growth inhibition is -4% in experiment [3] (setting [7]); 1% in experiment [3] (setting [8]); 30.8% in experiment [3] (at 50.0 µM); -19% in experiment [4] (setting [7]); 8% in experiment [4] (setting [8]); 56.4% in experiment [4] (at 50.0 µM). Also, the growth inhibition was -8% in experiment [5] (setting [7]); 5% in experiment [5] (setting [8]); 77.1% (active) in experiment [5] (at 50.0 µM); 11% in experiment [6] (setting [7]); 26% in experiment [6] (setting [8]); 46% in experiment [6] (at 50.0 µM).

Take `CC(=O)[CH-]C(=O)c1ccccc1.CC(=O)[CH-]C(=O)c1ccccc1.C[C@]12CCC(=O)C=C1CC[C@@H]1C2CC[C@@]2(C)C1CC[C@]2(C)[O-].C[C@]12CCC(=O)C=C1CC[C@@H]1C2CC[C@@]2(C)C1CC[C@]2(C)[O-].Cl.[Ti+4]` (some centres not stated): the growth inhibition is 33% in experiment [1] (setting [7]); 76% (active) in experiment [1] (setting [8]); 86.8% (active) in experiment [1] (at 50.0 µM); 26% in experiment [2] (setting [7]); 87% (active) in experiment [2] (setting [8]); 85% (active) in experiment [2] (at 50.0 µM). In addition, the growth inhibition in experiment [3] (setting [7]) is 37%; in experiment [3] (setting [8]), 93% (active); in experiment [3] (at 50.0 µM), 84.8% (active); in experiment [4] (setting [7]), 13%; in experiment [4] (setting [8]) it was 72% (active); in experiment [4] (at 50.0 µM), 86.1% (active). Besides, the growth inhibition in experiment [5] (setting [7]) was 39%; in experiment [5] (setting [8]), 94% (active); in experiment [5] (at 50.0 µM), 84.5% (active); in experiment [6] (setting [7]), 37%; in experiment [6] (setting [8]), 90% (active); in experiment [6] (at 50.0 µM), 81.2% (active).

Values taken from PubChem BioAssay (NCI).
